An excerpt weighted towards active compounds, which were near 4.8% of everything screened.
HepG2 tox – counter-screen for TGF-b inhibitors: cytotoxicity in HepG2 cells. HepG2 CAGA-GFP viability, ATP luminescence, 18 h. Potency, µM (highest dose often 46.1 µM), for inactives: at the highest dose activity change, negative = cytotoxicity, actives largely listed as cytotoxic. AID 588856. 410,000 compounds, 0.76% hits; also: potency is read from the fitted curve at half-maximal effect
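CellTiter-Glo luminescence gave cytotoxicity after 18 hours at 37 degrees C. The cells were HepG2 CAGA-GFP in 1% FBS DMEM, stimulated with 500 pg/mL TGF-beta after compound addition. %Activity was normalised to no-cell wells (complete cell-killing) and DMSO (no toxicity), and curves were fitted and classified.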
TGFb inhibitor – blocks TGF-b signaling; AID 588855; 410,000 compounds, 1.2% hits; HepG2 CAGA-GFP TGF-b/SMAD3 reporter, GFP fluorescence, 18 h; TGF-beta stimulated, 500 pg/mL final; Potency, µM (series often up to 46.1 µM), for the others: at the top dose activity, negative = inhibition, hits mostly inhibitors; also: potency is read from the fitted curve at half-maximal effect; % is scaled to controls: 0 for no effect and ±100 for the full control effect; nearly all actives have a fitted effect of over 65% in size
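Smad-responsive CAGA-GFP expression was quantified in HEPG2 cells exposed to compounds and 500 pg/mL final TGF-beta for 18 h at 37 degrees C; unstimulated wells defined full inhibition.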
ATXN2 expr inh – ATXN2 expression inhibition; HEK-293 ATXN2-luciferase reporter, luminescence, 24 h; Potency, µM (highest dose often 57 µM), without a hit: at the highest dose activity change, negative = inhibition, hits mostly inhibitors; 360,000 compounds, 0.72% hits; AID 1745845; also: potency is read from the fitted curve at half-maximal effect; % is scaled to controls: 0 for no effect and ±100 for the full control effect; nearly all actives have a fitted effect of over 55% in size
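ATXN2-luciferase reporter cells (luciferase flanked by upstream and downstream ATXN2 gene portions) were treated 24 h at 37 °C with compounds at up to 57 uM. SteadyGlo luminescence gave expression; GF-AFC fluorescence gave viability.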
ATXN viability – viability counter-screen for ATXN expression inhibitors; S2 cells (HEK-293 line with an ATXN2-luciferase reporter) viability, CellTiter-Fluor protease fluorescence, 24 h; Potency, µM (top dose mostly 56.7 µM), usual class: cytotoxic; 400,000 compounds, 0.49% hits; AID 651635; also: potency is read from the fitted curve at half-maximal effect; nearly all actives have a fitted effect of over 40% in size
DRD3 agonist – agonists of human D3 dopamine receptor | max activation, % | 410,000 compounds, 0.58% hits | P35462 | D3R DiscoveRx beta-arrestin cells, luminescence, 90 min; in the data active = max activation above about 30%; also: 0% is about no effect
Target sequence (P35462 whole entry, looked up): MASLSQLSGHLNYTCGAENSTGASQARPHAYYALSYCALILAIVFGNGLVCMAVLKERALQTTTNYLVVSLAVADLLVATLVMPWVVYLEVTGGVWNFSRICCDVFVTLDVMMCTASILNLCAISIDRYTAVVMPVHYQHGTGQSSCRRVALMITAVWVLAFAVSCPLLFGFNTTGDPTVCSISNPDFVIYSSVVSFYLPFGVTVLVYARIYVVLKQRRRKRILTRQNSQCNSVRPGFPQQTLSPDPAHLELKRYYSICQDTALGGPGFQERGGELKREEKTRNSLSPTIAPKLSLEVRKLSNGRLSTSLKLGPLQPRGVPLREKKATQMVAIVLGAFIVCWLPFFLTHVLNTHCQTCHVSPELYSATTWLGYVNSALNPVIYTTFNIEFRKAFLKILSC
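Agonist mode: compounds and dopamine controls were applied to plated cells for 90 min at 37 degrees C after an overnight attachment at 1500 cells/well. Luminescent read-out followed 30 - 60 minutes at room temperature with DiscoveRx detection reagent.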
DRD3 antagonist – blocks the human D3 dopamine receptor | P35462 | max response, negative = inhibition, % | D3R cells, DiscoveRx beta-arrestin luminescence, antagonist mode; stronger effect = lower value | 360,000 compounds, 2.5% hits; in the data active = max response below about -50%; inconclusive = no clear call, values can overlap the other calls; also: % is scaled to controls: 0 for no effect and ±100 for the full control effect
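Cells plated overnight at 1500 cells/well, then exposed to library compounds with dopamine controls for 90 minutes at 37 degrees C. DiscoveRx reagent added for 30–60 minutes at room temperature; luminescence read, quantitative HTS format.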
The depositor's hits bear a star; i = inactive; ? = inconclusive; nt = no result shown. Unless noted, calls follow the shape of the dose curve; as a rule, active = well fitted curve in the direction sought with a large enough effect; inconclusive = small, poorly fitted or top-dose-only effect, or another doubt; inactive = no such curve, though single readings can be large; an effect the other way counts as inactive or inconclusive.

SMILES	HepG2 tox	TGFb inhibitor	ATXN2 expr inh	ATXN viability	DRD3 agonist	DRD3 antagonist
NNC(=O)c1cc2ccccc2[nH]1	-4%	-12%	-7%	?	-10	-52*
COc1cccc(N2CCN(C(=O)c3ccc(CS(=O)c4ccccc4Cl)o3)CC2)c1 (stereo unspecified)	-35%	11µM*	0%	i	-13	9
COc1cc(C(=O)OCc2cc(=O)n3ccsc3n2)cc(OC)c1OC	-12%	-17%	-3%	i	-1	nt
CCCCC(F)(F)[C@@]1(O)CC[C@H]2[C@H](CC(=O)[C@@H]2CCCCCCC(=O)O)O1	nt	nt	?	i	nt	nt
O=C(NCCN1CCC(n2c(=O)[nH]c3ccccc32)CC1)c1c(F)cccc1F	nt	nt	7%	i	-12	-92*
CCCn1nc2cc(C(=O)N(CC)c3ccc(OC)cc3)ccc2c1OCC	4%	2%	-1%	i	49*	3
COc1ccc(/C=N/Nc2cc(C)nc3ccc(OC)cc23)c(OC)c1	-107%	10µM*	?	nt	-3	-13
CCOc1ccc(C(=O)C(CN2CCOCC2)c2ccccc2)cc1 (stereo unspecified)	-81%	?	28µM*	nt	-8	-7
COC(=O)c1ccc2nc(C3CCCCC3)c(Cc3ccc(OC)cc3C)n2c1	-12%	-14%	-3%	i	1	8
CCOC(=O)C1(Cc2cccc(OC)c2)CCN(Cc2cccn2-c2ccccn2)CC1	2%	3.2µM*	0%	i	-23	-12
CSc1ccc(CN2CCN(Cc3ccccc3)C(CCO)C2)cc1 (stereo unspecified)	-10%	-21%	-16%	i	-23	?
O=C(CCCl)Nc1nc2c(s1)CCc1ccccc1-2	10µM*	?	?	?	-6	-20
C[C@H](CO)N1C[C@H](C)[C@@H](CN(C)C(=O)Nc2ccccc2)Oc2ccc(NS(=O)(=O)c3ccc(F)cc3)cc2C1=O	1%	1%	12%	i	37*	13
Nc1ccc2nn(-c3ccccc3)nc2c1	-23%	-28%	27%	nt	6	-7
Cn1cnnc1SCC(=O)c1ccc(O)c(O)c1	1%	27%	6%	i	39*	35
COc1ccc(OC)c(N2C(=O)CC(Cc3ccc(Cl)cc3)C2=O)c1 (stereo unspecified)	-15%	-3%	-8%	i	2	14
COc1ccc(/C=c2\[nH]c(=O)/c(=C/c3ccc(OC)cc3)[nH]c2=O)cc1	-31%	?	nt	nt	nt	nt
CCC1CN(CC(=O)NCc2ccc3c(c2)OCO3)Cc2ccc(Cl)cc2O1 (stereo unspecified)	nt	nt	nt	i	nt	nt
CC(CCc1ccc(O)cc1)N1CCC(Oc2ccc(C(=O)N3CCCC3)cc2)CC1 (stereo unspecified)	-8%	13%	0%	i	73*	5
Cc1cccc(NC(=O)Cn2nc(-c3ccccc3)c3cnc4ccccc4c32)c1	-48%	-4%	0%	i	2	nt
CCCC(=O)NC1=C(Cl)C(=O)c2ccccc2C1=O	-105%	-31%	-19%	nt	-28	-68*
CC(C)c1cccc(OCCCCN(C)C)c1	-5%	7%	-7%	i	-19	-58*
CCOC(=O)/C=C/S(=O)(=O)c1ccc(NC(C)=O)cc1	2µM*	?	?	?	-6	-76*
C=C(C)COc1ccc(-c2nc(N)ncc2-c2ccc(Br)cc2)c(O)c1	-105%	16µM*	-8%	i	6	11
CC(=O)Nc1cccc(NC(=S)Nc2cccc(Cl)c2Cl)c1	0%	4%	-26%	i	-3	-19
SMILES	HepG2 tox	TGFb inhibitor	ATXN2 expr inh	ATXN viability	DRD3 agonist	DRD3 antagonist
CN1CCc2nc3sc(C(=O)Nc4ccccc4C(F)(F)F)c(N)c3cc2C1	-33%	?	nt	nt	4	nt
CC(C)(C)n1ncc2c(=O)n(Cc3cccc(-c4cccs4)c3)cnc21	-17%	?	nt	nt	nt	nt
CC(=O)Nc1cccc(-c2ccnc3c2CC(C(=O)Nc2ccc4c(c2)OCO4)O3)c1 (stereo unspecified)	-8%	-6%	-19%	?	-15	-55*
CNC(=S)Nc1cccc(-c2cnc3ccccc3n2)c1	0%	-17%	10%	i	-12	-74*
Brc1ccc2c(c1)OCCOCCOc1cc(Br)ccc1OCCOCCOCCO2	-41%	?	16µM*	?	20	-11
O=C(N/N=C\c1c(O)ccc2ccccc12)c1ccc(O)cc1	-32%	0%	?	?	4	16
Cc1ccc(C(=O)NCc2ccccc2)cc1NC(=O)c1nsc2ccccc12	-33%	?	8%	?	3	nt
CCc1nc(SCC(=O)N2CCN(c3ccccc3)CC2)c2oc3ccccc3c2n1	-23%	5%	-39%	?	48*	13
CCOC(=O)C1CCCN(Cc2ccc(OCc3ccccc3)cc2)C1 (stereo unspecified)	-14%	-6%	nt	?	-15	-61*
Cc1ccc(CNC(=O)c2ccc(N3CCC4(CC3)CC(c3ccccc3)=NO4)c([N+](=O)[O-])c2)cc1	-28%	-2%	-15%	i	-5	-61*
COC(=O)CC1C(=O)NCCN1C(=O)CN1Cc2ccccc2OC(c2ccccc2)C1 (stereo unspecified)	nt	nt	nt	i	nt	nt
CC(C)(C)c1nnc(NS(=O)(=O)c2ccccc2)s1	nt	nt	2%	i	-13	nt
CCCC(=O)Nc1nc2ccc3nc(C)sc3c2s1	-2%	0%	31%	i	0	10
Cc1ccc(CN2CCC(CNC(=O)Nc3ccc(Cl)cc3)C2)cc1 (stereo unspecified)	-73%	13µM*	?	nt	-26	nt
CSc1ccc(/C=N/N2CCN(Cc3ccc(Cl)cc3)CC2)cc1	-2%	-4%	?	i	-18	-54*
COc1ccc(-c2cc3ccccc3n2CC(O)CN2CCCCC2)cc1 (stereo unspecified)	-40%	-5%	-14%	i	-22	-87*
COc1ccc(CC(N)c2csc(NC(=O)c3cccc(OC(F)(F)F)c3)n2)cc1 (stereo unspecified)	-100%	?	?	i	1	44
COc1cc(NS(=O)(=O)c2ccc3[nH]c4c(c3c2)CCCC4)cc(OC)c1OC	-45%	?	?	?	-15	nt
CCCCCCC[n+]1ccc(/C=C/c2c(C)[nH]c3ccccc23)c2ccccc21	-114%	13µM*	nt	nt	nt	nt
CCCn1c(=O)c2sccc2n2c(CCCC(=O)Nc3cccc(CC)c3)nnc12	-21%	?	nt	nt	11	nt
